Measurements reported in the supplement of paper PMC9950053.
Where a name gives a salt, the structure may show the parent alone.

test system: Danio rerio larvae (5 dpf); test: combined upward orientation toward moving lines (periods 7-14) minus DMSO control (percentage points); higher = more orientation with moving lines than DMSO larvae; settings: 10 µM; exposure time: 3 h pre-incubation + 3 h imaging
Description: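 Wild-type 5 dpf zebrafish larvae (n=48 per drug, 96-well plates, 28.5 °C) were exposed to Tocris FDA-approved library compounds at 10 µM (0.1% DMSO) for 3 h before and 3 h during imaging. Images were taken every 6 s during visual (moving coloured lines) and acoustic stimuli, and larvae were tracked with the DeepLabCut-based Z-LaP Tracker. Each behavioural measure is the treated-group mean minus the DMSO vehicle control mean (n=844), in percentage points. This mapping covers compounds with 4-character plate codes.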

SMILES	combined upward orientation toward moving lines
COc1ccc([C@@H]2Sc3ccccc3N(CCN(C)C)C(=O)[C@@H]2OC(C)=O)cc1 [Diltiazem hydrochloride]	-1.58
CN(C)CCc1c[nH]c2ccc(Cn3cncn3)cc12 [Rizatriptan benzoate]	-1.53
Cc1cn([C@H]2C=C[C@@H](CO)O2)c(=O)[nH]c1=O [Stavudine]	-0.971
CC(=O)O[C@]1(C(C)=O)CC[C@H]2[C@@H]3C=C(C)C4=CC(=O)CC[C@]4(C)[C@H]3CC[C@@]21C [Megestrol Acetate]	-1.8
O=C(Nc1c(Cl)cncc1Cl)c1ccc(OC(F)F)c(OCC2CC2)c1 [Roflumilast]	-2.52
CN1CCC[C@@H]1CCO[C@](C)(c1ccccc1)c1ccc(Cl)cc1 [Clemastine fumarate]	4.64
Brc1c(NC2=NCCN2)ccc2nccnc12	-1.14
O=C(c1ccc(OCCN2CCCCC2)cc1)c1c(-c2ccc(O)cc2)sc2cc(O)ccc12 [Raloxifene hydrochloride]	-2.81
CCCCCOC(=O)Nc1nc(=O)n([C@@H]2O[C@H](C)[C@@H](O)[C@H]2O)cc1F [Capecitabine]	-0.314
CC(CCc1ccc(O)cc1)NCCc1ccc(O)c(O)c1 (stereo not given) [Dobutamine hydrochloride]	0.917
CC[C@H](C)C(=O)O[C@H]1C[C@@H](C)C=C2C=C[C@H](C)[C@H](CC[C@@H]3C[C@@H](O)CC(=O)O3)[C@H]21 [Lovastatin]	-3.5
CC(=O)O[C@H]1C(=O)[C@@]2(C)[C@H]([C@H](OC(=O)c3ccccc3)[C@]3(O)C[C@H](OC(=O)[C@H](O)[C@@H](NC(=O)c4ccccc4)c4ccccc4)C(C)=C1C3(C)C)[C@]1(OC(C)=O)CO[C@@H]1C[C@@H]2O [Taxol]	-6.91
C[C@]12CCC(=O)C=C1CC[C@@H]1[C@@H]2[C@@H](O)C[C@@]2(C)[C@H]1CC[C@]2(O)C(=O)CO [Hydrocortisone]	0.758
CN1CC(=O)N2[C@H](c3ccc4c(c3)OCO4)c3[nH]c4ccccc4c3C[C@@H]2C1=O [Tadalafil]	-7.35
CCOC(=O)c1ncn2c1CN(C)C(=O)c1cc(F)ccc1-2 [Flumazenil]	2.99
CC1=Nc2ccc(Cl)cc2S(=O)(=O)N1 [Diazoxide]	-1.53
CN(C)CC/C=C1/c2ccccc2COc2ccc(CC(=O)O)cc21 [Olopatadine hydrochloride]	-3.54
CC(C)(C)NC(=O)[C@@H]1C[C@@H]2CCCC[C@@H]2CN1C[C@@H](O)[C@H](Cc1ccccc1)NC(=O)[C@H](CC(N)=O)NC(=O)c1ccc2ccccc2n1 [Saquinavir mesylate]	-6.24
Nc1ncn([C@H]2C[C@H](O)[C@@H](CO)O2)c(=O)n1 [Decitabine]	-6.22
O=C(O)c1cc(/N=N/c2ccc(S(=O)(=O)Nc3ccccn3)cc2)ccc1O [Sulfasalazine]	-3.42

SMILES	combined upward orientation toward moving lines
COc1c(C)c2c(c(O)c1C/C=C(\C)CCC(=O)OCCN1CCOCC1)C(=O)OC2 [Mycophenolate mofetil]	4.45
CCOC(=O)[C@H](CCc1ccccc1)N[C@H]1CCc2ccccc2N(CC(=O)O)C1=O [Benazepril hydrochloride]	-4.13
Cn1nnc2c(C(N)=O)ncn2c1=O [Temozolomide]	-6.36
COc1cccc2c1C(=O)c1c(O)c3c(c(O)c1C2=O)C[C@@](O)(C(=O)CO)C[C@@H]3O[C@H]1C[C@H](N)[C@H](O)[C@H](C)O1 [Doxorubicin hydrochloride]	-1.38
CCCCCCCCc1ccc(CCC(N)(CO)CO)cc1	-8.46
CCN(Cc1ccncc1)C(=O)C(CO)c1ccccc1 (stereo not given) [Tropicamide]	3.89
COCCCOc1cc(C[C@@H](C[C@H](N)[C@@H](O)C[C@H](C(=O)NCC(C)(C)C(N)=O)C(C)C)C(C)C)ccc1OC [Aliskiren hemifumarate]	-2.45
CCc1ccc(CCOc2ccc(CC3SC(=O)NC3=O)cc2)nc1 (stereo not given) [Pioglitazone hydrochloride]	-3.8
CN1CC[C@@H](NC(=O)Nc2ccc(C#N)cc2)C[C@@H]1c1nc2ccccc2[nH]1	4.61
Nc1nc2c(ncn2COCCO)c(=O)[nH]1 [Acyclovir]	0.15
CN1CCN(CCCN2c3ccccc3Sc3ccc(Cl)cc32)CC1 [Prochlorperazine dimaleate]	0.242
CCCCC(=O)N(Cc1ccc(-c2ccccc2-c2nnn[nH]2)cc1)[C@H](C(=O)O)C(C)C [Valsartan]	2.9
CCCN(CCc1cccs1)[C@H]1CCc2c(O)cccc2C1 [Rotigotine hydrochloride]	-7.46
CC#C[C@]1(O)CC[C@H]2[C@@H]3CCC4=CC(=O)CCC4=C3[C@@H](c3ccc(N(C)C)cc3)C[C@@]21C [Mifepristone]	2.94
CC(=O)Oc1ccccc1C(=O)O [Aspirin]	-3.93
Clc1ccc(COC(Cn2ccnc2)c2ccc(Cl)cc2Cl)c(Cl)c1 (stereo not given) [Miconazole nitrate]	-3.31
C[C@H]1C[C@@H]2[C@H]([C@@H](O)C[C@@]3(C)[C@H]2CC[C@]3(O)C(=O)CO)[C@@]2(C)C=CC(=O)C=C12 [Methylprednisolone]	-7.43
CCOC(=O)C1=C(C)NC(C)=C(C(=O)OC)C1c1cccc(Cl)c1Cl (stereo not given) [Felodipine]	-3.05
C[C@@H](O[C@H]1OCCN(Cc2n[nH]c(=O)[nH]2)[C@H]1c1ccc(F)cc1)c1cc(C(F)(F)F)cc(C(F)(F)F)c1 [Aprepitant]	4.05
COc1ccccc1OCCNCC(O)COc1cccc2[nH]c3ccccc3c12 (stereo not given) [Carvedilol]	-11.6
